Experimental data: the OligoGym collection

Target: KCNK12
Assay: pooled miR-30 sensor sort-seq; sequence = guide strand
Settings: shRNA
Also: reference of the scale not given here.

| Sequence | sensor-assay potency score (higher = more potent) |
| --- | --- |
| TTGACGCACACGCTGCGCGGGT | -0.763 |
| AGTAAATGCAGCACACGCCGAG | -1.04 |
| TACATGGCCGAGGCGCAGCAGG | -1.41 |
| TCGTTGAGGTGCGAACGGCGGC | -1.1 |
| TTGAGCACCTGCTTGATGAGGA | 0.236 |
| TTGAGGTGCGAACGGCGGCAGC | -1.57 |
| TCGAGCGCCGAGAAGACTGTGG | -0.801 |
| TTCTGCAGCAGCGCCAGCGACA | -1.81 |
| TTGATGAGGATGGAGATGACGT | -0.352 |
| AAGAGGTTGAAGAACAGGATGG | -0.732 |
| TTGAAGAACAGGATGGTCCCAG | 0.312 |
| TTGTTCATGATGCCCAGCGCGC | -1.54 |

Target: KCNK6
Assay: as above
Settings: shRNA

| Sequence | sensor-assay potency score (higher = more potent) |
| --- | --- |
| TCATCCGCATTGAAACTGGCAG | -0.75 |
| TTGTGTACCCATAGCCCACGGT | -0.627 |
| AAGGCATCCAAGAAGCTCCAGG | -0.209 |
| TCGGAGCCTGGCTTCGTGCGGC | -0.634 |
| TCCTCATCCGCATTGAAACTGG | -1.46 |
| TAAAGCAGAAGTAGAAGGCATC | -0.372 |
| TTGCTGGTGCGACTCCGGCTGG | -1.34 |
| TGGAGGTCGGACACGTGGCGGA | -1.12 |
| TAGAAGGCATCCAAGAAGCTCC | -0.185 |
| TAGTCGGTGTGGGAGCTGGCAG | -1.57 |
